M1 ag = human M1 muscarinic receptor agonists, primary screen, Fluo-8 calcium fluorescence, CHO-K1 cells, HTS | activation, % at 3 µM | Muscarinic acetylcholine receptor M1 (Homo sapiens), P11229 | actives 0.33% (n = 360,000) | CHO-K1 hM1, agonist mode; 0% DMSO, 100% acetylcholine EC100 | AID 588814, 2011;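 active = activation above the run's mean compound activation plus 3 SD, cut at about 16% in these data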;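 note: peak over basal fluorescence ratio within a 140 s kinetic read after compound addition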
Target sequence (P11229 whole entry, looked up): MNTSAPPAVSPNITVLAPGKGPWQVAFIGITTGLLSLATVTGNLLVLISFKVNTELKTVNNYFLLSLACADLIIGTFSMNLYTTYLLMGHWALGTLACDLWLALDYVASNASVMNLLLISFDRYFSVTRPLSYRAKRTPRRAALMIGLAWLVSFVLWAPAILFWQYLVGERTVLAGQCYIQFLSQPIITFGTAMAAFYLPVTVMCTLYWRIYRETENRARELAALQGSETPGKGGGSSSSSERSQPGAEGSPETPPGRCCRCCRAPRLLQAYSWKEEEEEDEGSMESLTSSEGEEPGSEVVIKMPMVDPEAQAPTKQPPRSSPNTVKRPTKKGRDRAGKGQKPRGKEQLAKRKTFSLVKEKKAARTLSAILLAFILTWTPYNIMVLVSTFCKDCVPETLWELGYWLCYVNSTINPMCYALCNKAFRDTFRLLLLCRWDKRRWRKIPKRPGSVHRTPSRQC
CHO-K1 Ca antag = M1 antagonist counterscreen hit in parental CHO-K1 cells; ATP-induced calcium, Fluo-8 fluorescence; inhibition, % at 3 µM; actives 0.6% (n = 360,000);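 active = inhibition above a per-plate cutoff, the plate's mean sample inhibition plus 3 SD, cut at about 24% in these data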;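 note: 0% = DMSO plus EC80 ATP and 100% = DMSO alone without ATP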
CHRM1 antagonist = human M1 muscarinic receptor antagonists, primary screen, CHO-K1 cells, Fluo-8 calcium fluorescence, 1536-well; inhibition, % at 3 µM; Muscarinic acetylcholine receptor M1 (Homo sapiens), P11229; actives 1.3% (n = 360,000); CHO-K1 hM1, ACh EC80 antagonist;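 active = percent inhibition above its own plate's cutoff, namely the mean of that plate's compound wells plus 3 SD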;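 note: peak over basal fluorescence ratio during 140 s after agonist addition; 0% = ACh EC80 plus DMSO and 100% = DMSO alone without agonist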
M1 PAM parental = nonselective calcium activators in parental CHO-K1 cells, primary screen, counter-screen for M1 PAM project, cell-based, Fluo-8 calcium fluorescence, full deck, 1536-well; ATP EC20; 0% at ATP EC20, 100% at ATP max; activation, % at 3 µM; actives 0.02% (n = 360,000); AID 602247, 2012;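 active = activation above the run cutoff, the mean activation of all test compounds plus 3 SD, cut at about 40% in these data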;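 note: peak over basal fluorescence ratio in a 140 s read after ATP addition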
M1 ag parental = counter-screen for M1 agonists: effect in parental CHO-K1 cells; actives 0.48% (n = 360,000); Fluo-8 calcium fluorescence; scaled to maximal ATP response, vehicle zero; AID 602248, 2012; activation, % at 3 µM; in the data active = activation above about 15%;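 note: untransfected CHO-K1 host cells lacking M1 receptor as counterscreen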
CHRM1 PAM = human M1 muscarinic receptor positive allosteric modulators, primary screen, CHO-K1 cells, Fluo-8 calcium fluorescence, 1536-well | activation, % at 3 µM | CHO-K1 hM1, ACh EC20; 0% = ACh EC20, 100% = maximal ACh | Muscarinic acetylcholine receptor M1 (Homo sapiens), P11229 | actives 0.088% (n = 360,000); in the data active = activation above about 19%, passing the limit was not always enough
Starred values were filed as active, the others as inactive. Sampled rows, rich in hits. Any-hit rate of the full collection: about 2.3%.

SMILES	M1 ag	CHO-K1 Ca antag	CHRM1 antagonist	M1 PAM parental	M1 ag parental	CHRM1 PAM
NS(=O)(=O)c1ccc(CNC(=O)C23CC4CC(CC(C4)C2)C3)cc1	0	28*	8	-9	-1	-6
CCCCC(=O)NNC(=O)N1c2ccccc2Sc2ccccc21	-8	-18	-13	14	0	5
COc1cccc(-c2nn(C)c3sc(C(=O)N4CCN(c5ccccn5)CC4)cc23)c1	-1	-1	22*	14	5	-14
COC(=O)c1ccc(CNC(=O)c2ccc3c(c2)S(=O)(=O)N=C2CCCCCN23)cc1	-7	-15	-3	13	0	5
CC1CC(C)CN(S(=O)(=O)c2ccc3oc(=O)ccc3c2)C1 (stereo not drawn)	-4	7	-13	-21	0	9
CCOC(=O)C1(Cc2cccc(OC)c2)CCN(C/C=C/c2ccccc2)CC1	-5	0	10	-1	5	-8
O=C(NC(=S)NCCC1=CCCCC1)c1cncc(Br)c1	-8	-8	-4	13	16*	-2
CCOC(=S)SCC(=O)Nc1nc(-c2ccc(Br)cc2)cs1	-4	-5	32*	11	2	4
Cn1ncc(Cl)c(Oc2ccc(Cl)cc2)c1=O	-10	-4	3	17	0	-4
CNC(=O)CN(c1ccc2c(c1)OCCO2)S(C)(=O)=O	-4	-25	3	-1	0	2
COc1cc(NC(=O)c2cccs2)c(C(=O)OCC(=O)c2cc(C)n(-c3ccc(F)cc3)c2C)cc1OC	-4	8	7	12	17*	5
CCn1c(SCc2ccccc2)nnc1-c1ccc(S(=O)(=O)N2CCCCC2)cc1	-2	2	27*	9	6	-12
O=C(C1COc2ccccc2O1)N1CCN(c2ccccc2)CC1 (stereo not drawn)	0	53*	-17	5	1	-1
N#CCc1ccc(OC(=O)c2ccncc2)cc1	-1	-15	-13	10	0	3
COC(=O)c1cc(OC(=O)CCc2ccc(OC)c(OC)c2)cc(C(=O)OC)c1	-5	-10	-12	10	2	8
Cc1onc(-c2ccccc2)c1C(O)c1ccc(F)cc1 (stereo not drawn)	-6	33*	42*	-11	7	-23
O=C(NCCCN1CCN(Cc2ccccc2)CC1)C1CCN(c2nnc(-n3cccc3)s2)CC1	-4	-4	44*	9	1	-21
Cc1ccc(OS(=O)(=O)c2c(C)nn(C)c2Cl)c(C)c1	-6	9	62*	-23	-1	-23
COc1cccc(NC(=O)Nc2nc(SC(C)(C)C)ns2)c1	6	24*	37*	-7	19*	-15
O=C(C[n+]1cccc(Br)c1)c1ccccc1	-7	0	-9	10	1	14
Cc1onc(-c2ccccc2Cl)c1C(O)c1ccc(F)cc1 (stereo not drawn)	-7	-18	-6	5	1	1
COC(=O)c1ccc(CSc2ccc3nnc(-c4cccc(F)c4)n3n2)o1	-11	12	38*	-7	1	-19
Clc1cccc(COn2c(-c3ccc(Cl)cc3Cl)nc3ncccc32)c1	-5	-5	2	23	1	-8
CCOc1cc(S(=O)(=O)NCc2ccccc2)ccc1Br	-12	-5	-7	15	1	1
CC1CCN(c2ccc3c(c2)S(=O)(=O)c2cccc(C(=O)NCc4ccc(F)cc4)c2C3=O)CC1	-2	-12	-4	17	3	6
SMILES	M1 ag	CHO-K1 Ca antag	CHRM1 antagonist	M1 PAM parental	M1 ag parental	CHRM1 PAM
CC(C(=O)NCCSCc1cccc(Cl)c1)N(c1ccccc1)S(C)(=O)=O (stereo not drawn)	-4	-13	-3	14	3	2
CCCC1C(=O)Nc2ccccc2N1C(=O)c1cccc(C)c1 (stereo not drawn)	-8	2	68*	8	2	-27
O=C(OCC#CCSc1nnc(-c2ccncc2)o1)c1cccs1	-8	-6	1	18	17*	5
O=C1CN(CC(=O)Nc2ccc(SC(F)F)cc2)CCN1	-1	27*	10	-16	-1	-7
COc1cccc(Cl)c1NC(=O)N1CCN(c2ccnc3cc(Cl)ccc23)CC1	-2	-1	34*	12	7	-17
CCCCCCCCc1nc(=S)[nH][nH]1	-4	25*	-12	-6	0	11
O=C(Nc1ccccc1)N1CCCC(c2nc(-c3ccc(F)cc3)no2)C1 (stereo not drawn)	-4	-7	-17	17	1	2
Cc1c(Cl)cccc1NC(=S)N1CCN(C(=O)C2CCCO2)CC1 (stereo not drawn)	-2	-11	4	12	0	-4
CC(=O)c1ccccc1OCCCCN1CCCCC1	-9	-13	59*	25	2	-26
COc1ccc(C(CCNCc2ccc(N(C)C)cc2)c2ccccc2)cc1 (stereo not drawn)	-7	3	14	-9	22*	-3
O=[N+]([O-])c1c(NCCCO)cc(Sc2nc3ccccc3s2)c2nonc12	-6	19	33*	8	6	-13
CC1(C(=O)NCc2cccc3ccccc23)CCN1Cc1ccc2ccccc2c1 (stereo not drawn)	-8	-3	18	-5	0	-17
O=C(c1ccc(Cl)c([N+](=O)[O-])c1)N1CCN(Cc2ccc3c(c2)OCO3)CC1	-12	5	-4	1	16*	-4
Cc1ccc(-c2nc(CS(=O)CC(=O)NCc3ccccc3)c(C)o2)cc1 (stereo not drawn)	5	-20	-15	23	0	24*
Cc1cccc(N2CC(O)(c3cccs3)[N+]3=C2CCCC3)c1 (stereo not drawn)	-4	1	14	-15	0	-5
COc1cc(OC)nc(Oc2cc(/C=N/O)ccc2OC)n1	-7	-1	1	11	2	4
COc1ccccc1C(CNC(=O)c1cccc(S(=O)(=O)N2CCCc3ccccc32)c1)N(C)C (stereo not drawn)	-9	-3	101*	-10	1	-31
CC(=O)NCCC(=O)NCC1(N(C)Cc2ccccc2)Cc2ccccc2C1	-5	-7	-22	21	16*	8

Compound activity: PubChem, The Scripps Research Institute Molecular Screening Center
